Results: PubChem BioAssay (Tox21)
Where “and” joins values, the source holds several entries; their conditions need not be identical. Identical values can stand only once. Results filed as inconclusive are left out. Calls of active or inactive are those of the source. Unless noted, calls come from the whole dose curve; as a rule, active = well fitted curve in the direction sought with a large enough effect in the repeat runs; inconclusive = weak or mixed curves; inactive = no such curve, though single readings can be large; an effect the other way counts as inactive or inconclusive.

Tests used:
[1] = qHTS assay to identify small molecule agonists of the peroxisome proliferator-activated receptor delta (PPARd) signaling pathway - cell viability counter screen (AID 743211); note: nearly all actives have a fitted effect of over 55% in size; note: potency is the fitted concentration of half-maximal effect
How it was run: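 Viability was measured as CellTiter-Glo luminescence (30 min, room temperature) in the same wells as the beta-lactamase readout. GeneBLAzer PPARd UAS-bla HEK293H cells received compound after 5 h plating and were incubated 17 h at 37 C.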

[2] = molecular target: Peroxisome proliferator-activated receptor delta (Homo sapiens) (UniProt Q03181); assay: qHTS assay to identify small molecule agonists of the peroxisome proliferator-activated receptor delta (PPARd) signaling pathway (AID 743212; calls by dose curve)
How it was run: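 Tox21 library screened in GeneBLAzer PPARd UAS-bla HEK293H cells. After compound treatment at 37 C, a FRET-based beta-lactamase substrate was applied for 2 h and fluorescence recorded.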

[3] = qHTS assay to identify small molecule antagonists of the peroxisome proliferator-activated receptor delta (PPARd) signaling pathway - cell viability counter screen (AID 743213); note: nearly all actives have a fitted effect of over 50% in size; note: potency is the fitted concentration of half-maximal effect
How it was run: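 HEK293H PPARd UAS-bla cells, 5 h pre-incubation, compound + L165041 300 nM final, 17 h 37 C; B/G FRET substrate 2 h RT; then CellTiter-Glo 30 min RT, luminescence.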

[4] = molecular target: Peroxisome proliferator-activated receptor delta (Homo sapiens) (UniProt Q03181); assay: qHTS assay to identify small molecule antagonists of the peroxisome proliferator-activated receptor delta (PPARd) signaling pathway (AID 743215; active = well fitted inhibition curve with a large enough effect in the signal ratio in the repeat runs, not every such curve was filed as active; the % refers to the signal ratio;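 note: cells stimulated with agonist L165041 at 300 nM final during compound exposure; series mostly up to about 62 µM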)
How it was run: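 Fluorescence from cleaved LiveBLAzer B/G FRET substrate (2 h, room temperature) reports PPARd-driven beta-lactamase in HEK293H UAS-bla cells. Cells had been treated 17 h at 37 C with compound plus 300 nM final L165041.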

[5] = qHTS assay to identify small molecule antagonists of the farnesoid-X-receptor (FXR) signaling pathway - cell viability counter screen (AID 743221; active = well fitted cell-killing curve with a large enough effect in the repeat runs, not every such curve was filed as active; note: nearly all actives have a fitted effect of over 50% in size)
How it was run: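 Cytotoxicity counter screen run in the FXR-bla reporter wells: HEK 293T cells exposed to compound with 50 uM (final) chenodeoxycholic acid for 16 h, 37 C, then viability measured by CellTiter-Glo luminescence after 30 min, room temperature.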

[6] = molecular target: Vitamin D3 receptor (Homo sapiens) (UniProt P11473); assay: qHTS assay to identify small molecule agonists of the vitamin D receptor (VDR) signaling pathway (AID 743222; calls by dose curve)
How it was run: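 Following 4 h attachment at 37C, VDR-bla cells (2,000 per well) received DMSO-dissolved compounds or controls. After 16 h incubation, LiveBLAzer B/G FRET substrate was added and fluorescence read 2 h later at room temperature.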

[7] = molecular target: Vitamin D3 receptor (Homo sapiens) (UniProt P11473); assay: qHTS assay to identify small molecule antagonists of the vitamin D receptor (VDR) signaling pathway (AID 743223; active = well fitted inhibition curve with a large enough effect in the signal ratio in the repeat runs, not every such curve was filed as active; the % refers to the signal ratio)
How it was run: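 Antagonist mode: compound added to VDR-bla cells alongside agonist 1alpha,25-dihydroxyvitamin D3 (3 nM final), incubation 16 h at 37C. Read-out is LiveBLAzer FRET fluorescence, 2 h at room temperature.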

[8] = qHTS assay to identify small molecule agonists of the farnesoid-X-receptor (FXR) signaling pathway - cell viability counter screen (AID 743218); note: nearly all actives have a fitted effect of over 45% in size
How it was run: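 Readout: CellTiter-Glo luminescence, 30 min RT, multiplexed after the FXR-bla FRET reading. HEK 293T FXR-UAS-bla cells received compound 5 h post-plating and were incubated 16 h at 37 C.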

[9] = molecular target: Bile acid receptor (Homo sapiens) (UniProt Q96RI1); assay: qHTS assay to identify small molecule antagonists of the farnesoid-X-receptor (FXR) signaling pathway (AID 743217; active = well fitted inhibition curve with a large enough effect in the signal ratio in the repeat runs, not every such curve was filed as active; the % refers to the signal ratio; note: potency is the fitted concentration of half-maximal effect)
How it was run: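 FRET fluorescence after 2 h room-temperature LiveBLAzer loading gives the readout. Prior step: FXR-bla HEK 293T cells, seeded and incubated 5 h, received test compounds plus 50 uM final CDCA for 16 h at 37 °C.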

[10] = molecular target: Bile acid receptor (Homo sapiens) (UniProt Q96RI1); assay: qHTS assay to identify small molecule agonists of the farnesoid-X-receptor (FXR) signaling pathway (AID 743220; active = well fitted activation curve with a large enough effect in the signal ratio in the repeat runs, not every such curve was filed as active; the % refers to the signal ratio)
How it was run: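 FXR-UAS-bla HEK 293T cells carrying a UAS-driven beta-lactamase reporter were plated for 5 h at 37C/5% CO2, then exposed to DMSO-dissolved Tox21 10K compounds for 16 h at 37C. A LiveBLAzer B/G FRET substrate was loaded for 2 h at room temperature before fluorescence reading.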
% is set by controls: 0 for no effect and ±100 for the full control effect.

Sequence of Bile acid receptor (Homo sapiens) (Q96RI1 whole entry, looked up): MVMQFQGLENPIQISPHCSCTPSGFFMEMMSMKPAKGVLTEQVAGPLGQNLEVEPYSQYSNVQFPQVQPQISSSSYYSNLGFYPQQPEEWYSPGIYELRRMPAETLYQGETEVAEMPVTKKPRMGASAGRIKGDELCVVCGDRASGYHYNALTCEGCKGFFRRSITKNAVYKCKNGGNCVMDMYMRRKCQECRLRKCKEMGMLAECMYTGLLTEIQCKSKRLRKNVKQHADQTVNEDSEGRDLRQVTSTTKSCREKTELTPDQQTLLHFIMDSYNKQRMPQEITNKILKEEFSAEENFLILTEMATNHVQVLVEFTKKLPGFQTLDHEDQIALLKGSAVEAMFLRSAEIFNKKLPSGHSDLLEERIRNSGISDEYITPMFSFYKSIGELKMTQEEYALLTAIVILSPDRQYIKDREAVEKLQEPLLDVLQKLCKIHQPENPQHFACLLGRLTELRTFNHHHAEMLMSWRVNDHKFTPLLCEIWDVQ
Sequence of Vitamin D3 receptor (Homo sapiens) (P11473 whole entry, looked up): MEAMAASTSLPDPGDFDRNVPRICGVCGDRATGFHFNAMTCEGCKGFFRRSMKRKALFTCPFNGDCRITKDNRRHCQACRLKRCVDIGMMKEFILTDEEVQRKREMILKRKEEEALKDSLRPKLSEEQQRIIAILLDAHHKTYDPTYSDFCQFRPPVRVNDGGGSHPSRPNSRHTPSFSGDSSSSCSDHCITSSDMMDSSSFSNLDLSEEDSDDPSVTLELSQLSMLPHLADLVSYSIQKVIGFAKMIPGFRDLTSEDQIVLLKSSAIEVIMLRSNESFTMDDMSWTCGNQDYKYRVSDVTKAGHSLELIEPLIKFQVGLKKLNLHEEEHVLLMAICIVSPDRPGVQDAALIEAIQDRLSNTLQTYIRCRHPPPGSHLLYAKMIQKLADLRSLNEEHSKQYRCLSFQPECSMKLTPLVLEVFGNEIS
Sequence of Peroxisome proliferator-activated receptor delta (Homo sapiens) (Q03181 whole entry, looked up): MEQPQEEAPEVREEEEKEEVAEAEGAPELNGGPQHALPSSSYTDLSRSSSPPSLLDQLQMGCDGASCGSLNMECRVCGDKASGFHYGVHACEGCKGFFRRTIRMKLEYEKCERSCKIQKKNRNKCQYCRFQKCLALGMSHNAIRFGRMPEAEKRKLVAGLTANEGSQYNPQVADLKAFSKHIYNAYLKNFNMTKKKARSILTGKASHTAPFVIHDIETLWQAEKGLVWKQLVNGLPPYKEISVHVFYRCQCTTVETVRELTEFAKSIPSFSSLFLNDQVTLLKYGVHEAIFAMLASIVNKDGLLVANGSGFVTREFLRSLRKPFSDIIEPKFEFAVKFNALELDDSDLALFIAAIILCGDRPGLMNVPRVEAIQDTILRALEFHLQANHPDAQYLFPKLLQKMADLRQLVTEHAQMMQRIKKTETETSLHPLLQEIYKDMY

CCCCCCCCP(=O)(O)O
inactive: Potency [1] | outcome [2] | Potency [3] | Potency [4] | Potency [5] | outcome [6] | Potency [7]

CN(C)N
inactive: Potency [1] | outcome [2] | Potency [3] | Potency [4] | Potency [8] | Potency [5] | outcome [6] | Potency [7]

COC(=O)C1(O)c2ccccc2-c2ccccc21
inactive: Potency [1] | outcome [2] | Potency [3] | Potency [4] | Potency [8] | outcome [6]

CNC(=O)Oc1cccc(N=CN(C)C)c1
inactive: Potency [1] | outcome [2] | Potency [4] | Potency [9] | Potency [8] | Potency [5] | outcome [6] | Potency [7]

C=C(C)C(=O)OCCCCOC(=O)C(=C)C
inactive: Potency [1] | outcome [2] | Potency [3] | Potency [4] | Potency [8] | outcome [6]

CCCCCCCCCCCCN=C(N)N
inactive: activity change, negative = cytotoxicity [1] -26.8% [at 2.7 µM] | activation [2] 6.16% [at 2.7 µM] | viability change, negative = cytotoxic [3] -15.8% [at 2.83 µM] | activity change, negative = cytotoxicity [5] -27.4% [at 2.69 µM] | activation [6] -0.533% [at 2.71 µM] | activity change, negative = inhibition [7] 3.88% [at 3.11 µM]

CC(C)(C)N(NC(=O)c1ccc(Cl)cc1)C(=O)c1ccccc1
inactive: Potency [1] | outcome [2] | Potency [4] | Potency [9] | Potency [8] | Potency [5] | outcome [6] | Potency [7]

CCC(C)(C)O
inactive: Potency [1] | outcome [2] | Potency [3] | Potency [4] | Potency [8] | Potency [5] | outcome [6] | Potency [7]

CCc1cnc(C2=NC(C)(C(C)C)C(=O)N2)c(C(=O)O)c1 (centres undefined)
inactive: Potency [1] | outcome [2] | Potency [3] | Potency [4] | Potency [8] | Potency [5] | Potency [7]

OC[P+](CO)(CO)CO
inactive: Potency [1] | outcome [2] | Potency [8] | Potency [5] | outcome [6] | Potency [7]

CCOC(=O)NC(O)C(Cl)(Cl)Cl (centres undefined)
inactive: Potency [1] | Potency [3] | Potency [9] | Potency [8] | outcome [10] | Potency [5]

C[C@]12CC[C@H]3[C@@H](CCC4=CC(=O)CC[C@@H]43)[C@@H]1CC[C@@H]2OC(=O)CCc1ccccc1
inactive: Potency [1] | outcome [2] | Potency [4] | Potency [8] | Potency [5] | outcome [6] | Potency [7]

O=[N+]([O-])c1cc(Cl)c(Cl)cc1Cl
inactive: Potency [1] | outcome [2] | Potency [4] | Potency [8] | Potency [5] | outcome [6] | Potency [7]

CC(C)c1ccc(OP(=O)(Oc2ccc(C(C)C)cc2)Oc2ccc(C(C)C)cc2)cc1
active: Potency [1] 27.7 µM and 43.7 µM and 27.5 µM | Potency [3] 4.89 µM | Potency [9] 22 µM
inactive: Potency [7]
